According to paper PMC4552634, “A New Set of Chemical Starting Points with Plasmodium falciparum Transmission-Blocking Potential for Antimalarial Drug Discovery” (PLoS ONE, 2015):
Hit rate of the full screen: of about 13,000 compounds, about 3,200 (25%) showed an effect of 50% or more. Some of the results follow.

system: P. falciparum stage V gametocytes; set-up: BacTiter-Glo ATP luminescence viability of purified stage V gametocytes in 384-well plates, per cent inhibition versus DMSO; conditions: 48 h, 5 µM; inhibitor

Structure (SMILES) | % Inhibition
C[C@H](Cc1ccc(Oc2ccc(C[C@@H](C)NC[C@H](O)c3cccc(Cl)c3)cc2)cc1)NC[C@H](O)c1cccc(Cl)c1 [TCMDC-131560] | 108%
Cc1ccc2c(=O)c3cc(C)ccc3[nH]c2c1 [TCMDC-138194] | 58.3%
CN(C)Cc1ccc(-c2ccc3c(Nc4ccc(Oc5ccccn5)cc4)ccnc3c2)o1 [TCMDC-138425] | 93.82%
O=C(NOCCCCOc1ccc(Cl)c(Cl)c1)c1ccccc1 [TCMDC-131761] | -3.28%
Cc1nc(Nc2cc(Cl)ccc2O)nc(Nc2cc(Cl)ccc2O)c1[N+](=O)[O-] [TCMDC-125765] | -25.8%
CC1CN(c2cnn(C/C=C/c3ccc(NC(=O)c4ccc(Cl)cc4)cc3)c(=O)c2Cl)CC(C)N1 (centres unmarked) [TCMDC-132469] | 77.2%
CN1CCN(c2cc(NC(=O)Nc3cccc(Cl)c3Cl)ccc2Cl)CC1 [TCMDC-139114] | -11.69%
Cc1cc(C(=O)Nc2ccc3c(c2)CCN3C2CCN(Cc3cccc4cc[nH]c34)C2)no1 (stereo not drawn) [TCMDC-135085] | 42.96%
O=C(NCCN1CCCCC1)c1cc2cc(-c3ccccc3)ccc2n1S(=O)(=O)c1ccccc1 [TCMDC-139102] | 37.88%
O=C(/C=C/c1ccc(Cl)c(Cl)c1)NCCCCCCN1CCCN(C(=O)Nc2ccc(C(F)(F)F)cc2)CC1 [TCMDC-135937] | -27.04%
Cc1cc(=O)c2cc(Oc3cccc(OC(F)(F)F)c3)ccc2[nH]1 [TCMDC-132124] | -25.2%
CS(=O)(=O)Cc1ccc(Nc2nccc(-c3c(-c4cccc(NC(=O)c5c(F)cccc5F)c4)nn4ncccc34)n2)cc1 [TCMDC-135681] | 52.9%
CCCCCCC1(C)N=C(N)N=C(N)C1c1ccc(Cl)c(Cl)c1 (centres unmarked) [TCMDC-137594] | 22.11%
O=C(Nc1cccc(N2CCC(NCc3cccnc3)CC2)c1)c1cccc(C(F)(F)F)c1 [TCMDC-124649] | -0.3933%
Cc1sc2ncnc(Sc3nc4ccccc4[nH]3)c2c1C [TCMDC-123835] | 57.62%
O=C(/C=C/c1ccc(Cl)c(Cl)c1)NCCCCCN1CCC(c2[nH]nc(-c3ccccc3)c2Br)CC1 [TCMDC-139448] | -19.71%
O=C(CCC1CCCC1)N(Cc1ccc(-c2ccc(CNCCc3ccccc3)cc2)cc1)C1CCCNC1 (stereo not drawn) [TCMDC-141444] | 116.1%
COc1ccc(CCn2c(=N)c(C(=O)NCc3cccnc3)cc3c(=O)n4cccc(C)c4nc32)cc1 [TCMDC-124470] | 92%
Fc1ccc(CNc2ccc3ncc(-c4cccnc4)n3n2)cc1 [TCMDC-136674] | 19.94%
N#Cc1ccc(C=CC(=O)NC2CCC(CCN3CCc4ccc(-c5cnccn5)cc4CC3)CC2)cc1 (centres unmarked) [TCMDC-140327] | -34.09%
CN(Cc1c(Cl)cnn1C)S(=O)(=O)c1ccc2ccccc2c1 [TCMDC-124903] | 3.551%
CN(C)C(=O)c1ccc(CN(Cc2ccc3c(c2)OCCO3)Cc2ccc3c(c2)OCO3)cc1 [TCMDC-136612] | -1.47%
Fc1cccc(COc2ccc(Nc3ncnc4sc(C#CCNC5CCCC5)cc34)cc2Cl)c1 [TCMDC-138786] | -17.57%

Structure (SMILES) | % Inhibition
N=c1n(CCN2CCCCC2)c2ccccc2n1CC(=O)c1cccc([N+](=O)[O-])c1 [TCMDC-123516] | -26.88%
COc1ccc(CN(C)CCCc2ccc(NC(=O)c3cc4ccccc4[nH]3)cc2)cc1OC [TCMDC-131855] | -11.14%
O=C(NC1CCC(CN2CCC(c3c[nH]c4ccccc34)CC2)CC1)c1[nH]c(=O)[nH]c(=O)c1F (centres unmarked) [TCMDC-139889] | 14.48%
C[C@H](CNc1ccnc(Nc2ccc3[nH]c(=O)[nH]c3c2)n1)c1ccccc1 [TCMDC-136804] | -43.48%
O=C(/C=C/c1ccc(Cl)c(Cl)c1)NCCCCCN1CC[C@H](NC(=O)Nc2ccc(Oc3ccccc3)cc2)C1 [TCMDC-139512] | 98.95%
CCCN(Cc1nnc(-c2ccco2)o1)C(=O)C1CCCN(C(=O)c2ccc(Cl)cc2)C1 (centres unmarked) [TCMDC-125334] | -4.25%
CCOC(=O)c1[nH]c(-c2cc(Cl)nc(Cl)c2)nc1NC(=S)NCc1ccc(NS(C)(=O)=O)cc1 [TCMDC-138899] | -31.28%
NC(N)=NN=CC(=O)Nc1ccc(Cl)c(Cl)c1 [TCMDC-137466] | -3.448%
CN(C)CCC(O)C=C(c1ccc(Cl)cc1)c1ccc(Cl)cc1 (centres unmarked) [TCMDC-132094] | 12.81%
COc1ccc2nccc([C@@H](O)CN3CCC(NC(=O)/C=C/c4ccnc5ccccc45)CC3)c2c1 [TCMDC-141103] | 15.04%
CC(=O)c1ccc(NC(=O)C2c3ccccc3C(=O)N(CC(C)C)C2c2cccs2)cc1 (stereo not drawn) [TCMDC-124757] | 58.39%
CO/C(=C\C=C\c1cc2cc(Cl)c(Cl)cc2[nH]1)C(=O)NCCCN1CCN(c2cccc(OC)c2)CC1 [TCMDC-139161] | -21.84%
COc1ccc(C=C2SC(=N)N(c3ccccc3OC)C2=O)cc1 [TCMDC-124486] | 37.63%
COc1cccc(NC(=O)[C@H](C)n2c(=O)[nH]c3ccccc3c2=O)c1 [TCMDC-124998] | 68.49%
Cc1cccc2[nH]c(-c3cccc(-c4cccc(CN5CCN(c6ccncc6)CC5)c4)c3)nc12 [TCMDC-132910] | 41.94%
CN1CCN(c2ccnc3ccc(NC(=O)Nc4ccc(Cl)c(Cl)c4)cc23)CC1 [TCMDC-139321] | 12.28%
COc1ccc2nccc([C@@H](O)CN3CCC(NCc4nc5c(OCc6ccccc6)cccc5[nH]4)CC3)c2c1 [TCMDC-141083] | 34.25%
CC(O)CNc1nc2ccccc2n1CC(=O)Nc1cccc(C(=O)Nc2cccc(C(F)(F)F)c2)c1 (centres unmarked) [TCMDC-124335] | 86.13%
COC(=O)c1cc(C(=O)CN(Cc2ccccc2)C(C)C)ccc1O [TCMDC-131766] | 18.13%
Clc1ncccc1-c1nc(NCCC(c2ccccc2)c2ccccc2)no1 [TCMDC-134181] | 13.92%
O=C(CCc1cccnc1)Nc1cccc(-c2ccc(-c3nc4ccc(C(F)(F)F)cc4[nH]3)cc2)c1 [TCMDC-132148] | -27.41%
Cc1noc(C)c1-c1ccc2c(Nc3ccccc3C(C)(C)C)c(C(=O)NC3CCCC3)cnc2c1.Cl [TCMDC-136365] | -46.26%
COc1ccc2nccc(NN=Cc3ccncc3)c2c1 [TCMDC-142033] | 25.13%

Structure (SMILES) | % Inhibition
CCCCOc1ccc(C(O)C(CN2CCCCC2)c2ccccc2)cc1 (centres unmarked) [TCMDC-124252] | 4.712%
CC1(C)N=C(N)N=C(N)N1c1ccc(Oc2ccc(Cl)cc2)c(Cl)c1 [TCMDC-123522] | 76.9%
CCCC(CNCc1cccc(SC(F)(F)F)c1)CNc1cc(=O)c2ccccc2[nH]1 (centres unmarked) [TCMDC-139431] | 19.28%
CCCC(C)NC[C@@H](O)[C@H](Cc1ccccc1)NC(=O)c1cc(C2CCCC2)cc(N2CCCCS2(=O)=O)c1 (stereo partly drawn) [TCMDC-135216] | 60.63%
CC(C)c1ccc(NC(=O)c2ccc(C(=O)NC3CCN(Cc4ccsc4)C3)cc2)cc1 (centres unmarked) [TCMDC-136745] | -11.55%
O=c1cc(NCCCNCc2cc3c(Cl)cc(Cl)cc3[nH]2)[nH]c2ccccc12 [TCMDC-139789] | 2.174%
COc1cc(C(=O)NCCCN2CCN(c3cc(Cl)ccc3OC)CC2)ccc1-c1nc2cc(Cl)c(Cl)cc2[nH]1 [TCMDC-140079] | 4.425%
CO/C(=C\C=C\c1cc2cc(Cl)c(Cl)cc2[nH]1)C(=O)NCCCN1CCN(c2cccc(OCC(=O)Nc3cccc(C(=O)c4ccccc4)c3)c2)CC1 [TCMDC-139411] | 32.5%
COc1ccc(CNc2ncc(-c3ccsc3)c(-c3nccs3)n2)cc1OC [TCMDC-125369] | 23.78%
Cc1cc(C)cc(CC(=O)N2CCC(n3c(C)nc4ccc(C)cc43)CC2)c1 [TCMDC-124789] | 80.51%
Cc1ccc(NC(=O)c2ccc(CN3CCCN(CC4CCCCC4)CC3)cc2)cc1F [TCMDC-136393] | -36.95%
COc1ccc2nccc(N3CCC(O)(CCNCc4ccc5c(n4)NC(=O)CO5)CC3)c2n1 [TCMDC-134564] | -10.39%
COc1ccc(CC(C)CON2C(N)=NC(N)=NC2(C)C)cc1 (stereo not drawn) [TCMDC-131722] | 5.106%
OCc1ccc(-c2cncc(Nc3ccc(F)c(Cl)c3)c2)cc1 [TCMDC-136671] | -20.21%
O=C(NCc1cccc(Br)c1)c1ccc(CNC2CCN(Cc3ccccc3)CC2)cc1 [TCMDC-140788] | 24.75%
Cc1cccc2nc(-c3ccc(-c4ccc(CNCc5ccc(S(C)(=O)=O)cc5)cc4)cc3)[nH]c12.O=C(O)C(F)(F)F [TCMDC-132905] | 55%
CC(C)(C)c1nn(-c2ccc(Cl)cc2)c2[nH]c(=O)c(CNCc3ccc4c(c3)OCO4)cc12 [TCMDC-136662] | 74.56%
O=C(/C=C/c1ccc(Cl)c(Cl)c1)N1CCC(CN2CCC(c3c(Br)[nH]c4ccccc34)CC2)CC1 [TCMDC-140652] | -44.15%
Cc1ccc2[nH]c3c(c2c1)CC(C(=O)NCCC(C)C)NC31CCN(Cc2ccccc2)CC1 (centres unmarked) [TCMDC-141090] | 28.05%
O=C(Nc1ccc(Cl)c(Cl)c1)C1CCC(=O)N1[C@@H](Cc1ccccc1)C(=O)NCCc1ccc(Cl)cc1 (stereo partly drawn) [TCMDC-141411] | 6.201%
O=C(NCCSCc1c(F)cccc1Cl)c1cnc2c(c1)nc(-c1cnc(-c3ccccc3)[nH]1)n2CCc1cnc[nH]1 [TCMDC-139691] | -6.07%
O=C(/C=C/c1ccc(Cl)c(Cl)c1)NCCCCCCN1CCN(C(=O)Nc2ccc(C(F)(F)F)cc2)CC1 [TCMDC-135824] | -51.85%
